A selection: hits, their analogues and other compounds. The true share with any hit is near 1.2%.
NOD2 RIPK2 PPI: NOD2-RIPK2 protein interaction inhibition. O43353. CHO BLA complementation NOD2-RIPK2, CCF4 ratio. inhibition, % at 4.98 µM. 360,000 tested, 0.38% active; in the data active means inhibition above about 21%
Target sequence (O43353 whole entry, looked up): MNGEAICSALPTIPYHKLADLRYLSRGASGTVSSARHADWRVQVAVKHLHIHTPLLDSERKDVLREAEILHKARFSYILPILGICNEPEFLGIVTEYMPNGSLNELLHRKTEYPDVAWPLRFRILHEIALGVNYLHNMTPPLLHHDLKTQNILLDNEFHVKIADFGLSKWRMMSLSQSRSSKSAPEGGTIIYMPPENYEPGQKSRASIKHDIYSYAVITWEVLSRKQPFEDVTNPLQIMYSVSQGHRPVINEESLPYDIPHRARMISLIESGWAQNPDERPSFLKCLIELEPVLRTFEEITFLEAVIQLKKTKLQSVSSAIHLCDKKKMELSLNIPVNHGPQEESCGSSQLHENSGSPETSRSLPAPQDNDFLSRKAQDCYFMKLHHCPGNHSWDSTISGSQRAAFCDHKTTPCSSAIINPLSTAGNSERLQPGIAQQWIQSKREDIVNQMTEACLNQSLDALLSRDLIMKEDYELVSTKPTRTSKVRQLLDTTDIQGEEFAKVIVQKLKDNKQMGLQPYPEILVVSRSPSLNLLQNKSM
ABHD5 PLIN5 PPI: blocks binding of human ABHD5 to perilipin-5 | Split G. princeps luciferase complementation, luminescence, 4 h | 360,000 tested, 0.78% active | inhibition, % at 4 µM | Q00G26+Q8WTS1;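 active means inhibition above the mean inhibition across every tested compound plus 3 SD, cut at about 22% in these data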
TLR4-MyD88 BLA: blocks binding of human TLR4 to MyD88; O00206+Q99836; HeLa CL3-4 TLR4/MyD88 BLA complementation, FRET ratio; inhibition, % at 8.4 µM; 200,000 tested, 0.18% active; AID 861; in the data active means inhibition above about 25%
TLR9-MyD88 inh: blocks human TLR9 binding to MyD88 | Q9NR96+Q99836 | CHO BLA complementation TLR9-MyD88, CCF4 FRET ratio | inhibition, % at 4.98 µM | 340,000 tested, 0.21% active;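 active means inhibition above the mean over all tested compounds plus 3 SD, cut at about 21% in these data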
ABHD5-PLIN5 conf: confirmation of human ABHD5-PLIN5 interaction inhibitors; inhibition, % at 4 µM; AID 651612; shares compounds with ABHD5 PLIN5 PPI; 2,200 tested, 67% active; biochemical ABHD5-PLIN5 interaction, luminescence; in the data active means inhibition above about 23%
HNF4 split-luc: active in HNF4 split-luciferase counter-screen for ABHD5-PLIN5 inhibitors. shares compounds with ABHD5 PLIN5 PPI. HNF4 dimerization, luminescence, biochemical. inhibition, % at 4 µM. 2,200 tested, 77% active. AID 651674;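 active means mean inhibition across replicate wells exceeding the computed hit threshold, cut at about 13% in these data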;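 further: light from luciferase halves that rejoin when HNF4 fusion proteins dimerize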
NOD2 RIPK2 conf: confirmation of human NOD2-RIPK2 interaction inhibitors | inhibition, % at 4.98 µM | AID 624370 | 1,200 tested, 70% active | shares compounds with NOD2 RIPK2 PPI | CHO cells, NOD2-RIPK2 BLA complementation, CCF4 FRET;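 active means mean inhibition across replicates above a set limit taken from the earlier primary screen, cut at about 21% in these data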
NOD2 BLA counter: hits BLA reporter in NOD2-RIPK2 inhibitor counterscreen; shares compounds with NOD2 RIPK2 PPI; CHO BLA reporter, CCF4 FRET ratio; inhibition, % at 4.98 µM; 1,200 tested, 57% active; AID 624371;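 active means mean inhibition above the low-control mean inhibition plus three low-control SD, cut at about 11% in these data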
Numbers stand for hits; – = inactive; · = no result given.

SMILES	NOD2 RIPK2 PPI	ABHD5 PLIN5 PPI	TLR4-MyD88 BLA	TLR9-MyD88 inh	ABHD5-PLIN5 conf	HNF4 split-luc	NOD2 RIPK2 conf	NOD2 BLA counter
COc1ccc(C=C2C(=O)c3ccccc3C2=O)cc1O	–	–	–	–	·	·	·	·
CC(C)c1nnc(NC(=O)CCS(=O)(=O)c2nc(-c3cccs3)cc(C(F)(F)F)n2)s1	41	37	–	–	76	89	–	–
O=C(C=C=Nc1ccccc1)C(=O)N=C=Cc1ccccc1	28	73	·	–	96	99	–	–
COc1ccc(C(=O)NC2CC2)cc1OC1CCN(Cc2cc(C)c(C)cc2C)CC1	–	–	·	–	·	·	·	·
C=C1C(=O)OC2CC1C(O)CC(C)=CCCC(C)=CC(O)CC2C (stereo not drawn)	23	55	·	–	81	61	–	13
O=C(NCc1cccnc1)/C(=C/c1ccc(-c2ccc(Cl)cc2)o1)S(=O)(=O)c1ccccc1	41	80	–	–	97	88	36	–
O=C1C=CC(=O)N1c1ccc2c(c1)Cc1cc(F)ccc1-2	23	26	·	–	42	71	64	16
Cc1oc2c(c1C(=O)N1CCC(C)CC1)C(=O)c1ccccc1C2=O	·	·	–	·	·	·	·	·
CC(C)(C(=O)N1CCC1(C)C(=O)NS(=O)(=O)c1cccc(Cl)c1)c1ccccc1 (stereo not drawn)	–	–	·	·	·	·	·	·
CC(=O)OC[C@]12CC[C@H]3[C@@](C)(CC[C@H]4C(C)(C)CCC[C@]34C)[C@@H]1CC(C1=CC(=O)OC1O)O2 (stereo partly drawn)	46	100	·	·	103	103	49	21
CC1CC(C)CN(C(=O)C(C)N2CCN(S(=O)(=O)c3cccs3)CC2)C1 (stereo not drawn)	–	–	·	–	·	·	·	·
CC(C)(C)c1cc(C(=O)CCN2CCOCC2)cc(C(C)(C)C)c1O	48	32	·	–	–	32	–	–
CCc1nc2ccc(C(=O)NCc3ccccc3OC)cn2c1N(CC)CCN(C)C	–	–	·	·	·	·	·	·
C/C(CC(=O)NCc1ccco1)=N\NC(=O)c1ccc(Cl)cc1Cl	–	–	·	–	·	·	·	·
Cc1ccc(/C=C/C(=O)OCC(=O)NCCc2ccc(S(N)(=O)=O)cc2)o1	–	–	·	–	·	·	·	·
CN(CC(=O)O)Cc1oc(CO)cc(=O)c1O	–	–	·	–	·	·	·	·
COc1ccccc1-c1cc(C(F)(F)F)nc(S(C)(=O)=O)n1	25	44	–	26	67	86	41	–
O=[N+]([O-])/C=C/c1cn(Cc2ccc(Cl)cc2)c2ccccc12	21	45	–	–	98	83	38	–
COc1ccc(C(=O)/C=C/c2cc(OC)c(O)c(OC)c2)c(F)c1	–	–	–	–	·	·	·	·
Cc1ccc2[nH]cc(CCNC(=O)c3cccs3)c2c1	–	–	·	–	·	·	·	·
C/C(=N\Nc1ccc([N+](=O)[O-])cc1)c1ccc(N)cc1	–	–	–	–	·	·	·	·
Cc1ccc(C2CC(c3ccccc3)=NN2C(=S)Nc2ccccc2)o1 (stereo not drawn)	48	42	–	–	–	–	–	–
COCCNC(=O)NC(=O)CN1C(=O)NC(Cc2c[nH]c3ccccc23)C1=O (stereo not drawn)	–	–	·	–	·	·	·	·
O=C1C(O)=CC(=C(c2ccccc2)c2ccccc2)c2ccccc21	34	97	·	–	–	88	–	–
Cc1[nH]nc(-c2cccnc2)c1N=NN(C)C	37	62	·	–	73	79	–	–
SMILES	NOD2 RIPK2 PPI	ABHD5 PLIN5 PPI	TLR4-MyD88 BLA	TLR9-MyD88 inh	ABHD5-PLIN5 conf	HNF4 split-luc	NOD2 RIPK2 conf	NOD2 BLA counter
Cc1ccc(C(=O)CCS(=O)(=O)c2ccc(Br)cc2)cc1	–	–	·	–	·	·	·	·
COC(=O)c1cccc(N2CCCC2=O)c1	–	–	·	–	·	·	·	·
CCC(c1nc2ccccc2[nH]1)n1c(=O)c(-c2ccccc2)nc2ccccc21 (stereo not drawn)	–	–	·	·	·	·	·	·
O=C(CSc1nc2c(c(=O)n1-c1ccccc1)SCC2)N1CCOCC1	–	–	–	–	·	·	·	·
O=C(C(Br)=Cc1ccccc1)c1ccccc1	33	51	·	–	83	98	65	22
CC(C)(C)c1cc(NC(=O)c2cccs2)no1	–	–	·	–	·	·	·	·
CN(C)c1nc(N)nc(-c2cccnc2)n1	–	–	–	–	·	·	·	·
CN(C)CCC(=O)C(Cc1ccccc1)c1ccccc1 (stereo not drawn)	35	29	·	–	60	93	28	–
Cc1ccc(S(=O)(=O)CCC(=O)c2cccc([N+](=O)[O-])c2)cc1	22	33	·	–	65	98	38	–
Cc1cccc(CS(=O)(=O)c2ncc(Cl)c(C(=O)Nc3c(C)cccc3C)n2)c1	67	75	·	–	89	107	47	–
Cc1cccc(CS(=O)(=O)c2ncc(Cl)c(C(=O)NCc3ccccc3)n2)c1	57	34	·	–	92	106	69	15
Cc1ccc(C(=O)c2c(C)oc3c2C(=O)C(=O)c2ccccc2-3)cc1	24	51	–	–	84	60	24	–
CCCN(C(=O)CSCC(=O)Nc1cccc(C)c1)c1c(N)n(Cc2ccccc2)c(=O)[nH]c1=O	–	–	·	–	·	·	·	·
O=C1C=C(c2ccccc2)C(=O)N1Nc1ccccc1	49	86	–	–	100	107	78	–
Cc1ccc(NN2C(=O)C=C(c3ccc(Cl)cc3)C2=O)cc1	51	95	–	–	101	107	82	11
COc1ccc(C2=CC(=O)N(Nc3ccccc3)C2=O)cc1	42	88	–	·	86	88	55	–
O=C1N/C(=C/c2ccc(N3CCOCC3)o2)C(=O)N1c1ccccc1	40	80	–	–	63	99	–	–
O=C1c2cccc3c(N4CCCCC4)ccc(c23)C(=O)N1CCO	–	–	–	–	·	·	·	·
CCCSc1cc(NCCOC(=O)CCC)c([N+](=O)[O-])c2nonc12	–	–	–	–	·	·	·	·
Cc1cc(S(=O)(=O)c2ccc(Cl)cc2)nc(S(=O)(=O)c2ccc(Cl)cc2)c1C#N	50	79	·	–	95	105	68	18
O=C(O)c1ccc(CSC2CCCCC2)cc1	–	–	·	–	·	·	·	·
O=[N+]([O-])/C=C\c1ccc(N2CCOCC2)cc1	45	65	·	–	88	89	43	–
COc1cc(OC)c(OC)cc1/C=C1\CCC/C(=C\c2cc(OC)c(OC)cc2OC)C1=O	–	–	·	–	·	·	·	·
O=C(NCc1cccnc1)/C(=C\c1ccc(-c2ccc(Br)cc2)o1)S(=O)(=O)c1ccccc1	33	73	–	–	93	83	30	–
O=C(COC(=O)c1cnccn1)Nc1ccc(Cl)cn1	–	–	·	–	·	·	·	·

Bioassay records: PubChem BioAssay, The Scripps Research Institute Molecular Screening Center
